Potency data for 55 compounds are collected here from PubChem BioAssay (Tox21).

Structures are written as SMILES. Records with an inconclusive call do not appear. A call without a number means that no potency is given here. Activity calls are given as the source filed them. Calls follow the shape of the dose curve; as a rule, active = well fitted cell-killing curve with a large enough effect in the repeat runs; inconclusive = weak or mixed curves, or effect the other way; inactive = flat fitted curve, though single readings scatter.

A short description of experiment [1]: cAMP Responsive Elements (CRE) small molecule antagonists, cell-based qHTS assay: qHTS cell viability counter screen (AID 2060913). Also: nearly all actives have a fitted effect of over 40% in size. The essentials: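 Viability of NKH477-stimulated (0.25 uM final) CRE-bla HEK293T cells is measured by CellTiter-Glo luminescence following 3 hrs compound exposure at 37 C.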
Experiment [2] is described as follows: cAMP Responsive Elements (CRE) small molecule agonists, cell-based qHTS assay: qHTS cell viability counter screen (AID 2060914). Also: nearly all actives have a fitted effect of over 50% in size. The essentials: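 Cytotoxicity was measured as ATP luminescence (CellTiter-Glo, 30 min at room temperature) in the same wells as the CRE-bla FRET read-out. HEK293T CRE-bla cells had 3 h compound exposure at 37C/5% CO2.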

In the case of `O=C1NC2NC(=O)NC2N1` (stereo not given), the Potency entry in experiment [1] and in experiment [2] was “inactive” each time.

In the case of `CCC(=O)CC`, the Potency entry in experiment [1] and in experiment [2] was “inactive” throughout.

With `C=CC(C)(O)CCCC(C)CCCC(C)CCCC(C)C` (stereo not given), the Potency result in experiment [1] and in experiment [2] was “inactive” each time.

For `OCCCC1CCCCC1`, the Potency entry in experiment [1] and in experiment [2] was “inactive” throughout.

Turning to `C#C[C@]1(O)CC[C@H]2[C@@H]3CCC4=Cc5oncc5C[C@]4(C)[C@H]3CC[C@@]21C`, the Potency entry in experiment [1] and in experiment [2] was “inactive” throughout.

As to `CC(C)CCCCCCOC(=O)CCCCC(=O)OCCCCCCC(C)C`, the Potency result in experiment [1] and in experiment [2] was “inactive” throughout.

As to `COC(=O)[C@@H]1[C@H]2C[C@H]3c4[nH]c5ccccc5c4CCN3C[C@@H]2CC[C@@H]1O`, the Potency result in experiment [1] and in experiment [2] was “inactive” throughout.

Turning to `CCCNCCC`, the Potency entry in experiment [1] and in experiment [2] was “inactive” throughout.

`[O]=[Zr]`: the Potency entry in experiment [1] and in experiment [2] was “inactive” in each case.

With `Nc1ccc(C(=O)OCC(O)CO)cc1` (stereo not given), the Potency entry in experiment [1] and in experiment [2] was “inactive” each time.

On to `CCC=O`, for which the Potency entry in experiment [1] and in experiment [2] was “inactive” throughout.

Consider `CCCCC(C)C(=O)O` (stereo not given), for which the Potency entry in experiment [1] and in experiment [2] was “inactive” in each case.

Regarding `C[C@H]1O[C@H](O[C@H]2[C@H](O)[C@@H](O)[C@@H](O[C@H]3[C@H](O)[C@@H](O)[C@H](O)O[C@@H]3CO)O[C@@H]2CO)[C@H](O)[C@@H](O)[C@@H]1N[C@H]1C=C(CO)[C@@H](O)[C@H](O)[C@H]1O`, the Potency entry in experiment [1] and in experiment [2] was “inactive” in each case.

For the compound `CO[C@@H]1COCC[C@@H]1N[C@@H]1CC[C@@](C(=O)N2CCc3ncc(C(F)(F)F)cc3C2)(C(C)C)C1`, the Potency result in experiment [1] and in experiment [2] was “inactive” each time.

In the case of `CN1CCC(=C2c3ccccc3C=Cc3ccccc32)CC1`, the Potency entry in experiment [1] and in experiment [2] was “inactive” throughout.

In the case of `Cc1cccc([N+](=O)[O-])c1C`, the Potency result in experiment [1] and in experiment [2] was “inactive” throughout.

Take `C[C@]12CCC(=O)C=C1CC[C@@H]1[C@@H]2C(=O)C[C@@]2(C)[C@H]1CC[C@]2(O)C(=O)CO`: the Potency result in experiment [1] and in experiment [2] was “inactive” throughout.

Turning to `O=C(O[C@@H](C(=O)O)[C@@H](OC(=O)c1ccccc1)C(=O)O)c1ccccc1`, the Potency result in experiment [1] and in experiment [2] was “inactive” each time.

`O=C(O)/C=C/c1ccc(O)c(O)c1`: the Potency entry in experiment [1] and in experiment [2] was “inactive” in each case.

Regarding `O=c1c(O)c(-c2ccc(O)cc2O)oc2cc(O)cc(O)c12`, the Potency result in experiment [1] and in experiment [2] was “inactive” in each case.

For `CC(C)NC(=O)NC(C)C`, the Potency result in experiment [1] and in experiment [2] was “inactive” throughout.

For the compound `c1ccc2c(c1)-c1ccc3ccc4cccc5cc-2c1c3c45`, the Potency entry in experiment [1] and in experiment [2] was “inactive” throughout.

Take `CCCCCCCCOc1ccc(C(=O)O)cc1`: the Potency result in experiment [1] and in experiment [2] was “inactive” in each case.

Consider `C=CC(C)CCC=C(C)C` (stereo not given), for which the Potency entry in experiment [1] and in experiment [2] was “inactive” each time.

For the compound `NCCCN1CCN(CCCN)CC1`, the Potency entry in experiment [1] and in experiment [2] was “inactive” each time.

As to `CCc1ccc(CC)cc1`, the Potency entry in experiment [1] and in experiment [2] was “inactive” in each case.

On to `CCCCC`, for which the Potency entry in experiment [1] and in experiment [2] was “inactive” in each case.

In the case of `CC1(C)SC(C)(C)SC(C)(C)S1`, the Potency result in experiment [1] and in experiment [2] was “inactive” throughout.

As for `CC(C(=O)O)c1cccc(C(=O)c2ccccc2)c1` (stereo not given), the Potency entry in experiment [1] and in experiment [2] was “inactive” in each case.

`Cc1nc2n(c(=O)c1CCN1CCC(c3noc4cc(F)ccc34)CC1)CCCC2`: the Potency result in experiment [1] and in experiment [2] was “inactive” throughout.

As to `CCOC(=O)C(C)(C)C`, the Potency entry in experiment [1] and in experiment [2] was “inactive” in each case.

Regarding `O=C(CCBr)N1CCN(C(=O)CCBr)CC1`, the Potency entry in experiment [1] and in experiment [2] was “inactive” in each case.

Turning to `O=C1c2ccccc2C(=O)c2cc(O)ccc21`, the Potency result in experiment [1] and in experiment [2] was “inactive” in each case.

For `CCCCCCCCOS(=O)(=O)O`, the Potency entry in experiment [1] and in experiment [2] was “inactive” each time.

Consider `CCCOCCO`, for which the Potency entry in experiment [1] and in experiment [2] was “inactive” each time.

In the case of `O=Cc1ccccc1C=O`, the Potency result in experiment [1] and in experiment [2] was “inactive” in each case.

As for `O=C(OCC(O)CO)c1ccccc1Nc1ccnc2cc(Cl)ccc12` (stereo not given), the Potency entry in experiment [1] and in experiment [2] was “inactive” throughout.

On to `CC(N)CN` (stereo not given), for which the Potency result in experiment [1] and in experiment [2] was “inactive” in each case.

Consider `O=[N+]([O-])c1ccccc1C(F)(F)F`, for which the Potency result in experiment [1] and in experiment [2] was “inactive” throughout.

In the case of `NS(=O)(=O)Cc1noc2ccccc12`, the Potency entry in experiment [1] and in experiment [2] was “inactive” in each case.

With `FC(F)(F)c1cccc(Cl)c1`, the Potency entry in experiment [1] and in experiment [2] was “inactive” in each case.

On to `S=C(NC1CCCCC1)NC1CCCCC1`, for which the Potency entry in experiment [1] and in experiment [2] was “inactive” in each case.

For the compound `O=[N+]([O-])c1ccc(O)cc1`, the Potency result in experiment [1] and in experiment [2] was “inactive” throughout.

`CCCCCN(CCCOC)C(=O)C(CCC(=O)O)NC(=O)c1ccc(Cl)c(Cl)c1` (stereo not given): the Potency result in experiment [1] and in experiment [2] was “inactive” throughout.

Take `CCCc1ccc(OCC(=O)N2CCN(C(=O)COc3ccc(CCC)cc3OC)CC2)c(OC)c1`: the Potency entry in experiment [1] and in experiment [2] was “inactive” each time.

Turning to `CCOC(=O)CCc1ccccc1`, the Potency entry in experiment [1] and in experiment [2] was “inactive” each time.

`O=C(Cl)c1ccc(C(=O)Cl)cc1`: the Potency result in experiment [1] and in experiment [2] was “inactive” each time.

On to `Cn1cnc2c(F)c(Nc3ccc(Br)cc3Cl)c(C(=O)NOCCO)cc21`, for which the Potency entry in experiment [1] and in experiment [2] was “inactive” throughout.

Regarding `CC(COCCO)OCCO` (stereo not given), the Potency result in experiment [1] and in experiment [2] was “inactive” throughout.

Consider `CCCCCCCCOC(C)=O`, for which the Potency entry in experiment [1] and in experiment [2] was “inactive” each time.

Regarding `CN(C)C(=O)Nc1ccccc1`, the Potency entry in experiment [1] and in experiment [2] was “inactive” throughout.

Regarding `OCCN1CCNCC1`, the Potency entry in experiment [1] and in experiment [2] was “inactive” throughout.

For `CCCCCCCC(=O)OCC`, the Potency result in experiment [1] and in experiment [2] was “inactive” throughout.

On to `CC(=O)N(CC(=O)N(C)C)c1ccccc1`, for which the Potency entry in experiment [1] and in experiment [2] was “inactive” each time.

On to `CCCCCCC[N+](CC)(CC)CCCCc1ccc(Cl)cc1`, for which the Potency result in experiment [1] and in experiment [2] was “inactive” throughout.
